Test results as given in PubChem BioAssay AID1159580 (chemical genetic matrix, 2015).
“And” between values parts separate entries of the source, which are not always exact repeats. Equal entries are not always repeated. Screen size: about 5,500 compounds; about 2,000 (36%) were called active. Not shown: some 18% with an inconclusive outcome. The list shows a part of the results. Values without a mark were called inactive. Rule as the data show it: active = normalized growth mostly below about 0.91 (no sharp cut-off); inconclusive = no clear call, values can overlap the other calls; inactive = mostly above about 0.92.

Test: chemical genetic growth profiling, strain panel (AID 1159580);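 also: tested at 20 µM; growth read once vehicle control cultures reached saturation at 30 °C; 1 = growth at the plate median or of vehicle wells; lower values mean less growth of the strain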
Details: S. cerevisiae deletion strains, growth OD

Molecule CCCC(CCC)C(=O)O has a normalized growth (locus YJR066W, strain TOR1, hits give low values) of 0.926, a normalized growth (locus YJR075W, strain HOC1, hits give low values) of 0.982 and a normalized growth (locus YKL009W, strain mrt4, hits give low values) of 0.977. For the same molecule, the normalized growth (locus YKL068W, hits give low values) was 0.91 (active), the normalized growth (locus YKL085W, strain MDH1 (second series), hits give low values) was 0.918 (active) and the normalized growth (locus YKL085W, strain MDH1, hits give low values) was 0.918 (active). The normalized growth (locus YKL160W, strain elf1, hits give low values) was 1, the normalized growth (locus YKR001C, strain vps1, hits give low values) was 0.932 and the normalized growth (locus YKR026C, strain gcn3, hits give low values) was 1.01. It also gave a normalized growth (locus YKR091W, strain srl3, hits give low values) of 1.01, a normalized growth (locus YLL001W, strain dnm1, hits give low values) of 1 and a normalized growth (locus YLL026W, hits give low values) of 0.993. For the same molecule, the normalized growth (locus YLL041C, strain sdh2, hits give low values) was 1.01, the normalized growth (locus YLR027C, strain aat2, hits give low values) was 1 and the normalized growth (locus YLR039C, strain RIC1, hits give low values) was 0.97. For the same molecule, the normalized growth (locus YLR058C, strain SHM2, hits give low values) was 0.999, the normalized growth (locus YLR102C, strain apc9, hits give low values) was 0.977 and the normalized growth (locus YLR113W, strain HOG1, hits give low values) was 0.853 (active). For the same molecule, the normalized growth (locus YLR221C, strain rsa3, hits give low values) was 0.999, the normalized growth (locus YLR258W, strain gsy2, hits give low values) was 1.01 and the normalized growth (locus YLR262C, strain YPT6 (second series), hits give low values) was 0.99. For the same molecule, the normalized growth (locus YLR262C, strain YPT6, hits give low values) was 0.945, the normalized growth (locus YLR268W, strain sec22, hits give low values) was 0.961 and the normalized growth (locus YLR320W, strain mms22, hits give low values) was 1.01. It also gave a normalized growth (locus YLR330W, strain CHS5, hits give low values) of 0.992, a normalized growth (locus YLR342W, strain FKS1 (second series), hits give low values) of 1.01 and a normalized growth (locus YLR342W, strain FKS1, hits give low values) of 1.01. For the same molecule, the normalized growth (locus YLR357W, strain rsc2, hits give low values) was 1.06, the normalized growth (locus YLR370C, strain arc18, hits give low values) was 1.01 and the normalized growth (locus YLR371W, strain rom2, hits give low values) was 0.975. The normalized growth (locus YLR384C, strain iki3, hits give low values) was 1.01, the normalized growth (locus YLR418C, strain cdc73, hits give low values) was 0.987 and the normalized growth (locus YML016C, strain PPZ1, hits give low values) was 0.992. The normalized growth (locus YML032C, strain rad52, hits give low values) was 0.98, the normalized growth (locus YML120C, strain ndi1, hits give low values) was 1 and the normalized growth (locus YML124C, strain tub3, hits give low values) was 0.95. The normalized growth (locus YMR058W, strain fet3, hits give low values) was 1.01, the normalized growth (locus YMR078C, strain ctf18, hits give low values) was 0.967 and the normalized growth (locus YMR125W, strain sto1, hits give low values) was 1.03. The normalized growth (locus YMR129W, hits give low values) was 1.01, the normalized growth (locus YMR205C, strain PFK2, hits give low values) was 1.02 and the normalized growth (locus YMR223W, strain ubp8, hits give low values) was 0.994. It also gave a normalized growth (locus YMR231W, strain pep5, hits give low values) of 1.02, a normalized growth (locus YMR263W, strain SAP30, hits give low values) of 0.999 and a normalized growth (locus YMR307W, strain GAS1, hits give low values) of 1.04. For the same molecule, the normalized growth (locus YNL067W, strain RPL9B, hits give low values) was 0.988, the normalized growth (locus YNL071W, strain lat1, hits give low values) was 1.01 and the normalized growth (locus YNL128W, strain TEP1, hits give low values) was 1. The normalized growth (locus YNL175C, strain NOP13, hits give low values) was 1, the normalized growth (locus YNL183C, strain NPR1, hits give low values) was 0.931 and the normalized growth (locus YNL197C, strain WHI3, hits give low values) was 0.971. It also gave a normalized growth (locus YNL209W, strain ssb2, hits give low values) of 1.01, a normalized growth (locus YNL224C, strain SQS1, hits give low values) of 0.981 and a normalized growth (locus YNL233W, strain BNI4, hits give low values) of 0.977. For the same molecule, the normalized growth (locus YNL248C, strain rpa49, hits give low values) was 1.04, the normalized growth (locus YNL250W, strain rad50, hits give low values) was 0.937 and the normalized growth (locus YNL271C, strain bni1, hits give low values) was 0.942. It also gave a normalized growth (locus YNL298W, strain CLA4, hits give low values) of 0.969, a normalized growth (locus YNL307C, strain MCK1, hits give low values) of 0.945 and a normalized growth (locus YNL322C, strain KRE1 (second series), hits give low values) of 1. For the same molecule, the normalized growth (locus YNL322C, strain KRE1, hits give low values) was 0.983 and 0.987, the normalized growth (locus YNR049C, strain mso1, hits give low values) was 1.01 and the normalized growth (locus YNR052C, strain pop2, hits give low values) was 0.985. It also gave a normalized growth (locus YOL006C, strain TOP1, hits give low values) of 1.05, a normalized growth (locus YOL012C, strain htz1) of 1.46 and a normalized growth (locus YOL147C, strain pex11, hits give low values) of 0.961. The normalized growth (locus YOR001W, strain rrp6, hits give low values) was 1.01, the normalized growth (locus YOR061W, strain CKA2, hits give low values) was 0.998 and the normalized growth (locus YOR069W, strain VPS5, hits give low values) was 0.985. For the same molecule, the normalized growth (locus YOR070C, strain gyp1, hits give low values) was 1.01, the normalized growth (locus YOR080W, strain dia2, hits give low values) was 1.02 and the normalized growth (locus YOR083W, strain WHI5 (second series), hits give low values) was 0.985. It also gave a normalized growth (locus YOR083W, strain WHI5, hits give low values) of 0.998, a normalized growth (locus YOR106W, strain vam3, hits give low values) of 1.01 and a normalized growth (locus YOR136W, strain idh2, hits give low values) of 0.968. It also gave a normalized growth (locus YOR144C, strain elg1, hits give low values) of 0.965, a normalized growth (locus YOR184W, strain ser1, hits give low values) of 0.966 and a normalized growth (locus YOR231W, strain MKK1, hits give low values) of 0.935. It also gave a normalized growth (locus YOR265W, strain rbl2, hits give low values) of 1.01, a normalized growth (locus YOR270C, strain vph1, hits give low values) of 1.07 and a normalized growth (locus YOR290C, strain snf2, hits give low values) of 1. The normalized growth (locus YOR316C, strain cot1, hits give low values) was 0.977, the normalized growth (locus YPL051W, strain arl3, hits give low values) was 0.999 and the normalized growth (locus YPL055C, strain LGE1, hits give low values) was 1. It also gave a normalized growth (locus YPL078C, strain atp4, hits give low values) of 1.01, a normalized growth (locus YPL106C, strain sse1, hits give low values) of 1.01 and a normalized growth (locus YPL240C, strain hsp82, hits give low values) of 1.02. For the same molecule, the normalized growth (locus YPL256C, strain CLN2, hits give low values) was 0.882, the normalized growth (locus YPR119W, strain clb2, hits give low values) was 0.976 and the normalized growth (locus YPR141C, strain kar3, hits give low values) was 0.871 (active). It also gave a normalized growth (locus YPR163C, strain tif3, hits give low values) of 0.959, a normalized growth (locus YPR167C, strain met16, hits give low values) of 0.973 and a normalized growth (strain wtn01, hits give low values) of 0.954.
